From PubChem BioAssay (NCATS) come the findings set out here.

“And” between values parts separate entries of the source, which are not always exact repeats. Equal entries are not always repeated. Inconclusive results are not listed. Where a call stands in place of a potency, no number is given. The source made the active and inactive calls. Calls follow the shape of the full dose curve.

A short description of this test: Primary qHTS to identify inhibitors of SARS-CoV-2 cell entry (AID 1645846). Also: nearly all actives have a fitted effect of over 45% in size. Conditions: SARS-CoV-2 pseudovirus cell entry assay, luminescence; activity change, negative = inhibition: at 57.1 µM (top of the series) unless noted; series mostly up to 57.1 µM. In a few lines: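 Entry measured by luciferase signal 48 h after adding SARS-CoV-2-S pseudotyped MLV particles to HEK293-ACE2 cells preincubated 1 h with compounds. Normalisation: bald particles and spike particles.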
As for `CCCCC(CC)COC(=O)c1ccccc1O` (stereo unspecified), the Potency entry was “inactive”.

Take `CC(CCc1ccc(O)cc1)NCCc1ccc(O)c(O)c1` (stereo unspecified): the activity change, negative = inhibition was -37.3%.

With `N[C@@H](Cc1cc(I)c(Oc2ccc(O)c(I)c2)c(I)c1)C(=O)O`, the Potency entry is “inactive”.

For the compound `CC(C)CN(C[C@@H](OP(=O)(O)O)[C@H](Cc1ccccc1)NC(=O)O[C@H]1CCOC1)S(=O)(=O)c1ccc(N)cc1`, the activity change, negative = inhibition was -18.7%.

For `OC[C@H]1O[C@@H](n2cnc3c2NC=NC[C@H]3O)C[C@@H]1O`, the activity change, negative = inhibition was -15% and -28%.

Regarding `O=C(O)Cc1cccc2ccccc12`, the Potency result is “inactive”.

Regarding `Cc1ccccc1N1CCN(CCc2nnc3n2CCCC3)CC1`, the Potency result was “inactive”.

On to `CCCCN(CCCC)CCCOC(=O)c1ccc(N)cc1`, for which the activity change, negative = inhibition is -17.6%.

As to `COc1ccc(C(=O)c2ccccc2)c(O)c1`, the Potency entry was “inactive”.

In the case of `N#CSCC(=O)O`, the Potency result is “inactive”.

As to `NS(=O)(=O)c1cc(C(=O)NN2C[C@H]3[C@H]4CCC(C4)[C@H]3C2)ccc1Cl`, the activity change, negative = inhibition is -24.3%.

In the case of `CC(=O)NS(=O)(=O)c1ccc(N)cc1`, the Potency entry was “inactive”.

For `CC(=O)Nc1c(I)c(NC(C)=O)c(I)c(C(=O)O)c1I`, the activity change, negative = inhibition was -1.67%.

Take `CC(=O)Nc1ccc(C(=O)O)cc1`: the Potency result was “inactive”.

Take `CC[C@H](C)[C@H](N)C(=O)O`: the Potency entry was “inactive”.

With `CCN(CC)CCNC(=O)c1ccc(N)cc1`, the Potency result is “inactive”.

With `CCS(=O)(=O)CCn1c([N+](=O)[O-])cnc1C`, the Potency result is “inactive”.

In the case of `CCCNC(C)C(=O)Nc1ccccc1C` (stereo unspecified), the Potency entry was “inactive”.

On to `O=c1[nH]c(=O)n([C@H]2CCCO2)cc1F`, for which the Potency result was “inactive”.

Turning to `CC(=O)CC/C=C(\C)CC/C=C(\C)CC/C=C(\C)CCC=C(C)C`, the activity change, negative = inhibition is -24.7%.

On to `COc1nccnc1NS(=O)(=O)c1ccc(N)cc1`, for which the Potency result is “inactive”.
